Inconclusive results are not listed. Active and inactive are the calls of the source.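 Rule for the calls, unless noted: active = percent response above a set limit, the screen-wide mean plus 3 SD (cut at about 130% in these data); inactive = the rest.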
Legend:
[1] = rapamycin-like changes in RPL19A-GFP expression – cell-based, S. cerevisiae, multiplex flow cytometry, primary screen (AID 1862; in the data active = percent of DMSO control GFP below about 86%;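 note: lower values mimic rapamycin by blocking the RPL19A rise seen in DMSO cells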); conditions: S. cerevisiae RPL19A-GFP strain, flow cytometry fluorescence, 3 h; at 10 µM; stronger effect = lower value
[2] = TOR pathway GLN3 branch reporter MEP2-GFP changes – S. cerevisiae, multiplex flow cytometry, primary screen (AID 1867;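 active = GFP response, as percent of the DMSO control, above the screen-wide mean plus 3 SD, about 139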;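 note: median GFP channel fluorescence of barcode-gated MEP2-GFP cells measured by flow cytometry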); conditions: S. cerevisiae MEP2-GFP strain, 3 h, at 10 µM, stronger effect = higher value, 100% means same as DMSO wells
[3] = TOR pathway RTG branch CIT2 reporter changes – S. cerevisiae, GFP fusion, multiplex flow cytometry, primary screen (AID 1870);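 note: barcoded CIT2-GFP strain pooled with four other GFP strains with rapamycin as positive control; median GFP fluorescence per well over plate mean of DMSO wells so 100% = DMSO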; conditions: S. cerevisiae CIT2-GFP expression, 3 h, at 10 µM, stronger effect = higher value
[4] = TOR pathway LAP4-GFP level changes – S. cerevisiae, multiplex flow cytometry, primary screen (AID 1873;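 active = GFP signal, as percent of the solvent control, above the screen mean plus 3 SD, about 149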); conditions: S. cerevisiae LAP4-GFP expression, 3 h, at 10 µM, stronger effect = higher value
[5] = yeast AGP1-GFP level changes, GLN3 branch – cell-based, multiplex flow cytometry, S. cerevisiae, primary screen (AID 1887;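 active = GFP signal above the screen-wide mean plus 3 SD, that is over about 124.5% of the solvent control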;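 note: AGP1-GFP fusion strain of S. cerevisiae within a five-strain barcoded multiplex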); conditions: 3 h, at 10 µM, stronger effect = higher value
[6] = reduced mouse 2C T cell binding to pMHC/ICAM-1 vesicles – MLPCN validation set, flow cytometry, LFA-1/ICAM-1 modulator project, pilot screen (AID 2523;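 active = response below a set limit, under 55% cells CD8-positive and vesicle-bound, and CD8 cells' 90th-percentile brightness under 279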;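 for vesicle binding response: mean PE anti-B7-1 fluorescence of CD8+ cells relative to row control; 100% = QL9-loaded vesicles with DMSO vehicle in the same plate row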); conditions: 2C mouse CD8+ T cells, at 7 µM, stronger effect = lower value; double positive events: measured here: CD8+/vesicle+ event percentage
[7] = biological target: Integrin beta-1 (Homo sapiens) + Integrin alpha-4 (Homo sapiens) (UniProt P13612+P05556); assay: alpha4beta1 integrin LIBS antibody binding reduction – U937 cells, HUTS-21 mAb, flow cytometry, validation set, VLA-4 allosteric modulator project, pilot screen (AID 2674;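 active = inhibition above 50%, about 3 SD of the validation set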;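 note: antibody binding induced by the VLA-4 ligand LDV present at three times its Kd; 0% = LDV ligand with antibody and no compound and 100% = antibody without LDV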); conditions: HUTS-21 LIBS mAb binding, at 6.7 µM, stronger effect = higher value, binding induced by LDV ligand
[8] = calorie-restriction mimetic ROS inhibitors, yeast – validation compound set, pilot screen (AID 2706;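 active = superoxide response below 65% of plate, a cut near 3 SD across the whole screen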;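 note: yeast exposed to compound for one week at 30 degrees C before staining; 100% = mean of all compound wells on the same plate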); conditions: S. cerevisiae aging, superoxide DHE fluorescence; at 10 µM; stronger effect = lower value
[9] = biological target: Beta-adrenergic receptor kinase 1 (Homo sapiens) (UniProt P25098); assay: GRK2 binders displacing RNA aptamer, biochemical, validation, human GRK2, bead flow cytometry (AID 488806;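 active = aptamer binding inhibition above 30%, about 3 SD of noise from non-fluorescent compounds; inactive = inhibition at or below 30%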); conditions: bead-bound GRK2, FAM-aptamer displacement, at 10 µM, stronger effect = higher value
[10] = biological target: Beta-2 adrenergic receptor (Homo sapiens) (UniProt P07550); assay: agonist-induced loss of surface beta2AR – cell-based, FAP fluorogen, flow cytometry, validation set, pilot screen (AID 504459;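 active = percent response above 42, roughly 3 SD of non-fluorescent test compounds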;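 note: agonist-driven loss of surface beta2AR via internalization measured by FAP dye flow cytometry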); conditions: Am2.2-beta2AR cells, at 10 µM, stronger effect = higher value
[11] = biological target: AP-2 complex subunit beta (Homo sapiens) (UniProt P63010); assay: beta-arrestin/AP2 interaction blockers – biochemical, validation set, GST-AP2 beads, flow cytometry, pilot screen (AID 504541;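 active = inhibition above 54%, about 3 SD of non-fluorescent compounds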;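 note: AP2 carries R879A mutation and is captured from E. coli lysate; bead-bound FITC arrestin peptide fluorescence measuring arrestin peptide binding to AP2; 0% = DMSO wells and 100% = excess unlabeled arrestin peptide control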); conditions: FITC arrestin peptide, at 10 µM, stronger effect = higher value, AP2 beta2 appendage fragment, R879A mutant
[12] = cytosolic pH regulators acting via V-ATPase – S. cerevisiae, pHLuorin, HTS validation (AID 504600; in the data active = response above about 15%;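 note: plate controls were DMSO for no effect and reference compound for full effect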); conditions: V-ATPase proton transport, at 10 µM, stronger effect = higher value
[13] = system: anti-desmoglein-3 scFv antibody binding to human DSG3; assay: blockers of pathogenic pemphigus antibody–desmoglein-3 binding – biochemical, validation compound set, bead-based, flow cytometry, pilot screen (AID 588368;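 active = binding below the plate cutoff, the plate median minus 3 SD, with a reading above zero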;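 note: signal is the median channel fluorescence of bead-bound GFP antibody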); conditions: Protein G beads, DSG3-Fc, scFv-GFP binding, at 10 µM, stronger effect = lower value
[14] = Nile Red efflux blockade in pump-expressing yeast – validation compound set, multiplex, phenotypic, pilot screen (AID 588506;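 active = efflux inhibition above 0.42, the validation set average plus 4 SD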;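 note: Nile Red retained in cells so higher fluorescence means more efflux inhibition; 0 = negative control wells and 1 = enniatin B 25 µM full block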); conditions: S. cerevisiae pump-expressing triplex, Nile Red efflux flow cytometry; at 10 µM; stronger effect = higher value; the pumps come from Candida albicans
[15] = biological target: ATP-binding cassette sub-family B member 6 (Homo sapiens) (UniProt Q9NP58); assay: blockers of ABCB6-driven porphyrin uptake – K562-ABCB6 cells, flow cytometry, validation set, pilot screen (AID 588550;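 active = inhibition above the screen-wide mean plus 3 SD, about 51%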;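 note: 0% = DMSO wells and 100% = benzethonium chloride 70 µM positive control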); conditions: K562-ABCB6 porphyrin accumulation, 1 h, at 10 µM, stronger effect = higher value
[16] = AML differentiation inducers, ER-HoxA9 marrow cells – cell-based, GFP/MAC1 double positive, flow cytometry, validation set, primary screen (AID 588685;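 active = differentiation response of at least 50%, scaled between solvent and reference control, from cells with both markers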;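 note: compound exposure lasts four days before antibody staining and flow analysis; 0% = DMSO wells and 100% = 5 µM fulvestrant positive control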); conditions: stronger effect = higher value, normalized: vehicle 0, fulvestrant 100

Chain of Beta-adrenergic receptor kinase 1 (Homo sapiens) (P25098 whole entry, looked up): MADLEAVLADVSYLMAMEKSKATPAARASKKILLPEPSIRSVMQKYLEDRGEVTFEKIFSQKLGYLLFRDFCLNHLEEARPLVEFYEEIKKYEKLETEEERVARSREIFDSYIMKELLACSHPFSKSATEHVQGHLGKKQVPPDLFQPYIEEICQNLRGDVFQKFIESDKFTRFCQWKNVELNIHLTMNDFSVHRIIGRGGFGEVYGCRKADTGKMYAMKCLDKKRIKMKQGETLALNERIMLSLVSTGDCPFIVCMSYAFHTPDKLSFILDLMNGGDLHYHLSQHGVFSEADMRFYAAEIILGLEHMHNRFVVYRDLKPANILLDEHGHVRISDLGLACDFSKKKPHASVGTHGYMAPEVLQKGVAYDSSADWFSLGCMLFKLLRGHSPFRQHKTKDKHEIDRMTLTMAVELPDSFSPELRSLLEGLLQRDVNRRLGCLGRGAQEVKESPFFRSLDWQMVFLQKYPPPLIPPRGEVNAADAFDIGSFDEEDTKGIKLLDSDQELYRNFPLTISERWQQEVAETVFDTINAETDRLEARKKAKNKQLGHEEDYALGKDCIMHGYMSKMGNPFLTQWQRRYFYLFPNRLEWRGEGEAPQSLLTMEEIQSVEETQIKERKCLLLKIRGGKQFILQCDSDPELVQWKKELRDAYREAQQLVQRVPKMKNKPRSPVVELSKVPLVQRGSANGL
Chain of Beta-2 adrenergic receptor (Homo sapiens) (P07550 whole entry, looked up): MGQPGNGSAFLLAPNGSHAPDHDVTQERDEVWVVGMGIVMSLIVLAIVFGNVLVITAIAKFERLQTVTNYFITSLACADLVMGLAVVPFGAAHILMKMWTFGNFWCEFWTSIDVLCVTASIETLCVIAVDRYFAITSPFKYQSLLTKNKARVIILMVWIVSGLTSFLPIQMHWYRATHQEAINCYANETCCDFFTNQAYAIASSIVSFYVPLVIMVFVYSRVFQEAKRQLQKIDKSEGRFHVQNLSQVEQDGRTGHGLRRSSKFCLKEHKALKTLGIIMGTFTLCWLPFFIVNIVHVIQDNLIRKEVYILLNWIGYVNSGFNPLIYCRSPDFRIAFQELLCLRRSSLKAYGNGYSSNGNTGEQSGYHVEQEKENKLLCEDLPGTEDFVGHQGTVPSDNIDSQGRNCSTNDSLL
Chain of ATP-binding cassette sub-family B member 6 (Homo sapiens) (Q9NP58 whole entry, looked up): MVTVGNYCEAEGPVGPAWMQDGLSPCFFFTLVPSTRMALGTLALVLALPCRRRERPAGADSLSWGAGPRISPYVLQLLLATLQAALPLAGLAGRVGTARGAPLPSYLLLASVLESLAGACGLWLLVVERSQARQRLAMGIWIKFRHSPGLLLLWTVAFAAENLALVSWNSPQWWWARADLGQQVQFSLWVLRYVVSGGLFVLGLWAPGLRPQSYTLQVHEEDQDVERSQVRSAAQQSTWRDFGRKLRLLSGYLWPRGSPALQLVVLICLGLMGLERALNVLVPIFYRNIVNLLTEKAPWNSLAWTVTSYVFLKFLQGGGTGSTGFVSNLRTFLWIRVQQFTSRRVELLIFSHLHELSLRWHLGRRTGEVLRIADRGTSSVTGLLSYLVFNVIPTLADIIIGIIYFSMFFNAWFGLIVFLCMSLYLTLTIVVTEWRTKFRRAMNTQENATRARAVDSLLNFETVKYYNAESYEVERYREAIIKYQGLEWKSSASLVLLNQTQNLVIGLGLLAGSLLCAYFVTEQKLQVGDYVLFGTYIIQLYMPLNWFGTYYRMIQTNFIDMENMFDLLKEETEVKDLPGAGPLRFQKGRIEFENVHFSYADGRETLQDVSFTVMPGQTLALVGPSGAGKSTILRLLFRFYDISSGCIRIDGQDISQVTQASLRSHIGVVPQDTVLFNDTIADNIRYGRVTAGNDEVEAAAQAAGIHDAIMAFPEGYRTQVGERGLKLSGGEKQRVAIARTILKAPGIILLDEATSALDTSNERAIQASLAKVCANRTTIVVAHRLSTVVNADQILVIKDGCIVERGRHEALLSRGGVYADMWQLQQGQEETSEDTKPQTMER
Chain of AP-2 complex subunit beta (Homo sapiens) (P63010 whole entry, looked up, the tested form may be a part, one chain of several): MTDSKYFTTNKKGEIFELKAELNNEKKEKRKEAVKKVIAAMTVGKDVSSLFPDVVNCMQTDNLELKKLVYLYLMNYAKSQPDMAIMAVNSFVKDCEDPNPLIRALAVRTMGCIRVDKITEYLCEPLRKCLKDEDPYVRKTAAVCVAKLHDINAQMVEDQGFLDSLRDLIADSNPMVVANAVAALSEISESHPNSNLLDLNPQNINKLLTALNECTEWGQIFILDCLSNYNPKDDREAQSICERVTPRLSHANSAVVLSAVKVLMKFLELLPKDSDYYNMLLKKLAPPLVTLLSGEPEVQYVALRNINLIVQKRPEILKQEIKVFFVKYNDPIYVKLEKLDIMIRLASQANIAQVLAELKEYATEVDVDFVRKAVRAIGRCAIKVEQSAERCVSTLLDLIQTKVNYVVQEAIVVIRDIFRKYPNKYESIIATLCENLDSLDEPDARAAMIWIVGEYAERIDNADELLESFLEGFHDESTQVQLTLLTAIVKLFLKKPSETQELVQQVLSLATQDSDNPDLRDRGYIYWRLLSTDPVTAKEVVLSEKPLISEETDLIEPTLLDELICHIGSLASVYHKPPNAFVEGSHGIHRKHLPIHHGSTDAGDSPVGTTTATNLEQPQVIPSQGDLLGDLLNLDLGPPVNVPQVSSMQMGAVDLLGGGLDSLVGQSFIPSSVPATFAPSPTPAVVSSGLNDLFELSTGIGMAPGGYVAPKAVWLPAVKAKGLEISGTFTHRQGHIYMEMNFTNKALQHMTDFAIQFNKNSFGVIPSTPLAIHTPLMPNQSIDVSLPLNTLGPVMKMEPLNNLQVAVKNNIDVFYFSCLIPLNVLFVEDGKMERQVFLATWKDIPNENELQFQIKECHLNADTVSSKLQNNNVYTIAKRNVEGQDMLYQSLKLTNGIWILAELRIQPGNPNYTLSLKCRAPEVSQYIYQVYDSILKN
Chain of Integrin beta-1 (Homo sapiens) + Integrin alpha-4 (Homo sapiens) (P05556 whole entry, looked up): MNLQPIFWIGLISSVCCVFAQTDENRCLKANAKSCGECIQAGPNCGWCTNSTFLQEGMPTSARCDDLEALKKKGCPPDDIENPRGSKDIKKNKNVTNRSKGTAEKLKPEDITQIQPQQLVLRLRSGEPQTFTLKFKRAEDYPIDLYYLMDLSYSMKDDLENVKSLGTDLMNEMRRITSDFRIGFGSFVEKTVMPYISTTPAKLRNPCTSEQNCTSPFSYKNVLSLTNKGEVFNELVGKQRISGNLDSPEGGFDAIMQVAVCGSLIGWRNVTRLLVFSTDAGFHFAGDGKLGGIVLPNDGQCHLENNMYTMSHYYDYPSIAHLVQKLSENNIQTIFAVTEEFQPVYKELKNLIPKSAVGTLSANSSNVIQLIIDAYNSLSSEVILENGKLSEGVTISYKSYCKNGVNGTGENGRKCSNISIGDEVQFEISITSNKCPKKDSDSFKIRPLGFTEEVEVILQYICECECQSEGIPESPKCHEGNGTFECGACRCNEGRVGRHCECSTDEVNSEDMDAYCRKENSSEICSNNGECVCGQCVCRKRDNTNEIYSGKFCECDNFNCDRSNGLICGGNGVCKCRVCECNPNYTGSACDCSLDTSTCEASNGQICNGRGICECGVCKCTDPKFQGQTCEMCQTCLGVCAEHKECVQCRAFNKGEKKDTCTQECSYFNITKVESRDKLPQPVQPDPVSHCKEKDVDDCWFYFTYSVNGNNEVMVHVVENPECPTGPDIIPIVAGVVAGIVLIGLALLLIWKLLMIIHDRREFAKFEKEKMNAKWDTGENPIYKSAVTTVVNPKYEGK
Chain of Integrin beta-1 (Homo sapiens) + Integrin alpha-4 (Homo sapiens) (P13612 whole entry, looked up): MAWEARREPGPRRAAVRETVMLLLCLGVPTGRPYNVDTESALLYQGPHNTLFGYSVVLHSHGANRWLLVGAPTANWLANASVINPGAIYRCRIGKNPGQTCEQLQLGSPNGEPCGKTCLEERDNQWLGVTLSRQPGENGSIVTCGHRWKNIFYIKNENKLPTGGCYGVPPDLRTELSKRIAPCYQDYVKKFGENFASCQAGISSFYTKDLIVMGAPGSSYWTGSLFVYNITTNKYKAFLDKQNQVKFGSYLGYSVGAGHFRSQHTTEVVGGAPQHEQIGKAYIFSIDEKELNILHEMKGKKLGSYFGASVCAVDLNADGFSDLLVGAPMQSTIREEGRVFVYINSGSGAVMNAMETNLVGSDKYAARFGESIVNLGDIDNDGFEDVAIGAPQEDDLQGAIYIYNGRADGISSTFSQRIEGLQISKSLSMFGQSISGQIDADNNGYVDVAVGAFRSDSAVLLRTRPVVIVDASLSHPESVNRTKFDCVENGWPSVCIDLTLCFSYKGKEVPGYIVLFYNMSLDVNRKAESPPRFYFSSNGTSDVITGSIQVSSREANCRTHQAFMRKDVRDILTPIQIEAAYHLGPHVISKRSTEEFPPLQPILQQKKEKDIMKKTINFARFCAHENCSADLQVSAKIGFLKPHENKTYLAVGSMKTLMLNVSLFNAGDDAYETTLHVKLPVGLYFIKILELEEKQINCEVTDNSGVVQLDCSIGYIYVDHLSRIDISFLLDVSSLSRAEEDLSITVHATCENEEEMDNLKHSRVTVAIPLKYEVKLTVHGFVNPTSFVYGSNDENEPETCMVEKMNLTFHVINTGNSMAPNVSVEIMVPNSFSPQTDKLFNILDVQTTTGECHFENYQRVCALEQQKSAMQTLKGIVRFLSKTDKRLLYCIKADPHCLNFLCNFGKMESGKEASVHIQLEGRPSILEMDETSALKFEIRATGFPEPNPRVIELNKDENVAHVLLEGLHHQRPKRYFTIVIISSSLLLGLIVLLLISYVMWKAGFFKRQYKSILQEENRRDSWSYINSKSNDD

O=C(N1CCCCC1)C1(c2ccccc2)CCOCC1
57.5%: double positive events [6]
inactive: percent of DMSO control GFP [1] 99.3% | GFP response vs DMSO [2] 103% | percent response of DMSO control [3] 92% | GFP response vs DMSO [4] 129% | GFP response, % of DMSO [5] 103% | vesicle binding response [6] 213% | inhibition [7] -3.16% | superoxide response (% of plate) [8] 92.5% | aptamer binding inhibition [9] 1% | response [10] -7.86% | inhibition [11] 7.05% | response [12] 0.45% | binding (% of control) [13] 104% | efflux inhibition (fraction of control) [14] -0.17 | inhibition [15] 5% | differentiation response [16] -24.8%

CC(C)COCC(CN(Cc1ccccc1)c1ccccc1)N1CCCC1 (stereo not drawn)
61.3%: double positive events [6]
inactive: percent of DMSO control GFP [1] 93.5% | GFP response vs DMSO [2] 121% | percent response of DMSO control [3] 104% | GFP response vs DMSO [4] 74.3% | GFP response, % of DMSO [5] 91.9% | vesicle binding response [6] 119% | inhibition [7] 1.61% | superoxide response (% of plate) [8] 116% | aptamer binding inhibition [9] -2% | response [10] 8.3% | inhibition [11] -11.8% | response [12] 0.91% | binding (% of control) [13] 113% | efflux inhibition (fraction of control) [14] 0.16 | inhibition [15] 8% | differentiation response [16] -0.82%

O=C(COc1ccc2c(-c3ccccc3)cc(=O)oc2c1)NCc1cccs1
64.6%: double positive events [6]
inactive: percent of DMSO control GFP [1] 97.5% | GFP response vs DMSO [2] 96.6% | percent response of DMSO control [3] 85.4% | GFP response vs DMSO [4] 102% | GFP response, % of DMSO [5] 102% | vesicle binding response [6] 214% | inhibition [7] -3.67% | superoxide response (% of plate) [8] 92.2% | aptamer binding inhibition [9] -2% | response [10] -25.8% | inhibition [11] 26.5% | response [12] -7% | binding (% of control) [13] 102% | efflux inhibition (fraction of control) [14] 0.12 | inhibition [15] 14% | differentiation response [16] 6.83%

Nc1ccc(-c2nc3ncccc3o2)c(Cl)c1
inactive: percent of DMSO control GFP [1] 97.8% | GFP response vs DMSO [2] 103% | percent response of DMSO control [3] 97.7% | GFP response vs DMSO [4] 112% | GFP response, % of DMSO [5] 98.6% | vesicle binding response [6] 243% | inhibition [7] -15.4% | superoxide response (% of plate) [8] 118% | aptamer binding inhibition [9] 0% | response [10] 0.9% | inhibition [11] -5.26% | binding (% of control) [13] 103% | efflux inhibition (fraction of control) [14] 0.15 | inhibition [15] 6% | differentiation response [16] 4%
active: response [12] 61.4%
56.7%: double positive events [6]

CC(C(=O)O)c1cccc(C(=O)c2ccccc2)c1 (stereo not drawn)
67.3%: double positive events [6]
inactive: percent of DMSO control GFP [1] 102% | GFP response vs DMSO [2] 107% | percent response of DMSO control [3] 97.6% | GFP response vs DMSO [4] 110% | GFP response, % of DMSO [5] 107% | vesicle binding response [6] 145% | inhibition [7] 4.27% | superoxide response (% of plate) [8] 97.3% | aptamer binding inhibition [9] 4% | response [10] 6.64% | inhibition [11] -7.83% | response [12] -2.55% | binding (% of control) [13] 101% | efflux inhibition (fraction of control) [14] 0.36 | inhibition [15] 20% | differentiation response [16] -7.5%

O=C1CC[C@@H](CN(Cc2ccccc2)Cc2cn[nH]c2-c2cc3ccccc3o2)N1
inactive: percent of DMSO control GFP [1] 101% | GFP response vs DMSO [2] 108% | percent response of DMSO control [3] 99.6% | GFP response vs DMSO [4] 110% | GFP response, % of DMSO [5] 114% | vesicle binding response [6] 198% | inhibition [7] -4.52% | superoxide response (% of plate) [8] 93.3% | aptamer binding inhibition [9] 5% | response [10] 40.3% | inhibition [11] 2.07% | response [12] 3.87% | binding (% of control) [13] 101% | efflux inhibition (fraction of control) [14] 0.38 | inhibition [15] 1% | differentiation response [16] -7.94%
63.1%: double positive events [6]

CN(C)[C@@H]1C(=O)C(C(N)=O)=C(O)[C@@]2(O)C(=O)C3=C(O)c4c(O)ccc(Cl)c4[C@@H](O)[C@H]3C[C@@H]12
59.2%: double positive events [6]
inactive: percent of DMSO control GFP [1] 104% | GFP response vs DMSO [2] 105% | percent response of DMSO control [3] 98.3% | GFP response vs DMSO [4] 104% | GFP response, % of DMSO [5] 109% | vesicle binding response [6] 122% | inhibition [7] -7.93% | superoxide response (% of plate) [8] 96% | aptamer binding inhibition [9] 10% | response [10] -15.7% | inhibition [11] 10.7% | response [12] -7.23% | binding (% of control) [13] 101% | efflux inhibition (fraction of control) [14] -0.17 | inhibition [15] -10% | differentiation response [16] 8.8%

COC(=O)c1ccc(C(=O)OC)c(NC(=O)C(C)C)c1
inactive: percent of DMSO control GFP [1] 97.8% | GFP response vs DMSO [2] 102% | percent response of DMSO control [3] 102% | GFP response vs DMSO [4] 138% | GFP response, % of DMSO [5] 112% | vesicle binding response [6] 204% | inhibition [7] -72.7% | superoxide response (% of plate) [8] 100% | aptamer binding inhibition [9] 0% | response [10] -13.3% | inhibition [11] -9.41% | response [12] 0.33% | binding (% of control) [13] 97.1% | efflux inhibition (fraction of control) [14] 0 | inhibition [15] -3% | differentiation response [16] 0.92%
63.1%: double positive events [6]

CC(=O)c1cccc2c(O)c(C3=Nc4ccccc4C3=O)[nH]c12
69.7%: double positive events [6]
inactive: percent of DMSO control GFP [1] 88% | GFP response vs DMSO [2] 118% | percent response of DMSO control [3] 114% | GFP response vs DMSO [4] 85.3% | GFP response, % of DMSO [5] 90.8% | vesicle binding response [6] 202% | inhibition [7] -29.4% | superoxide response (% of plate) [8] 129% | aptamer binding inhibition [9] 4% | response [10] -1.02% | inhibition [11] -5.62% | response [12] 0.43% | binding (% of control) [13] 103% | efflux inhibition (fraction of control) [14] 0.23 | inhibition [15] 9% | differentiation response [16] 4.91%

From PubChem BioAssay
